Molecules are shown by their SMILES. Records with an inconclusive call do not appear. Unmarked numbers belong to inactive results. Calls follow the shape of the dose curve; as a rule, active = well fitted activation curve with a large enough effect in the signal ratio in the repeat runs (not every such curve was filed as active); inconclusive = weak or mixed curves; inactive = flat fitted curve, though single readings scatter; the % refers to the signal ratio.
% is scaled to controls: 0 for no effect and ±100 for the full control effect.

The assay is described as follows: qHTS assay to identify small molecule agonists of the hypoxia (HIF-1) signaling pathway (AID 1224846). The settings on record: HRE-bla ME-180 cells, beta-lactamase ratio, 17 h; series mostly up to 76.8 µM; activation: at the top concentration. A digest of the protocol: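 Steps: seed ME-180 HRE-bla cells (2,000/well, 0.5% dialyzed FBS); incubate 5 hrs at 37C; pin-transfer compounds or DMSO; incubate 17 hrs; add LiveBLAzer B/G substrate CCF4-AM; measure reporter activation by FRET.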
With `O=C(O)c1cccc(C(F)(F)F)c1`, the “activation” value was -2.98%.

`O=C(O)CCN(C1(C(=O)NO)CCCC1)S(=O)(=O)c1ccc(Oc2ccc(F)cc2)cc1`: the “activation” value is -1.13%.

For the compound `Cc1nc(-c2ccc(Cl)cc2)oc1COC(C)(C)C(=O)O`, the “activation” value is -1.22% [at 35.5 µM]. With `O=C(O)c1cc(=O)c2ccccc2o1` the figure was -0.224% [at 35.5 µM]; with `OCC(F)(F)F`, 0.0963%. On to `Cc1cccc(C(=O)O)c1O`, for which the “activation” value is -1.11% [at 35.5 µM]. With `C=CC(C)(CCC=C(C)C)OC=O` (stereo not drawn) the figure was 0.724%. For the compound `OC[C@@H](O)[C@@H](O)CO`, the “activation” value was -0.656%.

In the case of `CCC(COC(=O)CCS)(COC(=O)CCS)COC(=O)CCS`, the “activation” value was 2.04%. The value for `Cc1cccc(C)c1NC(=O)c1ccc(N)cc1` was -0.88% [at 35.5 µM]. The value for `Cc1c(N)cccc1C(F)(F)F` was -0.821% [at 35.5 µM].

In the case of `CCCCCCOC(=O)C(C)CC` (stereo not drawn), the “activation” value was -0.986%. With `C1CCC(SSC2CCCCC2)CC1` the figure was 3.91%; with `CC(C)Cn1cnc2c(N)nc3ccccc3c21`, 0.447% [at 15.8 µM]. Regarding `CC(=O)c1ccc(C(C)=O)cc1`, the “activation” value is -1.45%. For `CC(C)(c1cc(Br)c(OCC(Br)CBr)c(Br)c1)c1cc(Br)c(OCC(Br)CBr)c(Br)c1` (stereo not drawn), the “activation” value was 0.155% [at 35.5 µM]. With `Clc1sc(Cl)c(Cl)c1Cl` the figure was -0.136%; with `Cc1cc(-c2ccc(N=Nc3cc(S(=O)(=O)O)c4ccccc4c3N)c(C)c2)ccc1N=Nc1cc(S(=O)(=O)O)c2ccccc2c1N`, 0.386%. For the compound `CCCCCc1ccc(Cl)cc1`, the “activation” value is -0.252%. The value for `Cc1ccc(C)cc1` was 0.268%; that for `Cc1ccc(-c2ccccc2)cc1` was 0.134%; that for `COc1cc(/C=C/c2ccccc2)oc(=O)c1` was 1.05%. For `Cc1ccc(C(C)C)cc2c(C)ccc1-2`, the “activation” value is -0.402% [at 35.5 µM]. For `CC(C)(C)C1CCC(=O)CC1`, the “activation” value is 0.359%.

`S=c1nccc[nH]1`: the “activation” value was -0.195%. As to `CCC(=O)C(=O)CC`, the “activation” value is -0.954%. The value for `CCc1ccc(Br)cc1` was -2.46%. For the compound `Cc1cccc2cccnc12`, the “activation” value is 0.101%. The value for `Cc1c(F)c(N2CCNC(C)C2)cc2c1c(=O)c(C(=O)O)cn2C1CC1` (stereo not drawn) was -0.587% [at 35.5 µM]; that for `O=C(/C=C/c1ccccc1)OC/C=C/c1ccccc1` was 1.04%. `Nc1nc(-c2ccccc2)cs1`: the “activation” value was 0.0887%. In the case of `CC(C)OC(=O)C(O)(CC(=O)O)CC(=O)O`, the “activation” value is -1.58%. Turning to `CCCCCCCC`, the “activation” value was -0.424%.

Take `CCOc1ccc2ccccc2c1C(=O)N[C@@H]1C(=O)N2[C@@H]1SC(C)(C)[C@@H]2C(=O)O`: the “activation” value was -1.77% [at 35.5 µM].

With `Cc1ccc(C(=O)O)cc1`, the “activation” value was -0.563%.

For `COc1cc(C)ccc1O`, the “activation” value was -0.124%. The value for `OC[C@H]1O[C@H](O[C@H]2O[C@H](CO)[C@@H](O)[C@H](O)[C@H]2O)[C@H](O)[C@@H](O)[C@@H]1O` was 1.07%; that for `Cc1c(C)c2c(c(C)c1OC(=O)c1cccnc1)CC[C@@](C)(CCC[C@H](C)CCC[C@H](C)CCCC(C)C)O2` was 0.298% [at 35.5 µM].
